Pf growth 48h – P. falciparum growth inhibition at 48 hours (one generation). P. falciparum luciferase growth in erythrocytes, 48 h. Potency, µM (titrated, usually from 28.7 µM), without a hit: top-dose activity change, negative = inhibition, most hits filed as inhibitors. 5.9% of 310,000 active. AID 504832
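Erythrocytes infected with P. falciparum carrying an integrated firefly luciferase reporter (2% hematocrit, 0.1% parasitemia final) were exposed to compounds in RPMI 1640 with 0.5% Albumax at 37 C, 5% CO2. Growth inhibition was scored as reduced luminescence.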
Pf growth 96h – P. falciparum growth inhibition at 96 hour, primary screen for plastid delayed-death inhibitors | P. falciparum luciferase reporter growth, 96 h | Potency, µM (top dose mostly 28.7 µM), for inactives: at the highest dose activity change, negative = inhibition, hits mostly inhibitors | 6.9% of 320,000 active
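P. falciparum expressing integrated firefly luciferase, in erythrocytes at 2% hematocrit, 0.05% parasitemia, incubated with compounds 96 h at 37 C, 5% CO2. Growth inhibition read as loss of luminescence; two-generation exposure targets delayed-death apicoplast inhibitors.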
AMA1 RON2 block – disrupts binding of P. falciparum AMA1 to RON2. AlphaScreen AMA1-biotinylated RON2 peptide binding. Potency, µM (top dose mostly 58.2 µM), without a hit: at the top dose activity change, negative = inhibition, usual class: inhibitors. 0.2% of 360,000 active. AID 720542;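 also: 0% = vehicle wells and -100% = peptide control; nearly all actives have a fitted effect of over 45% in size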
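AMA1 (3D7) with his tag at 25 nM final met compounds first, then biotinylated RON2 peptide at 25 nM; detection used donor plus acceptor beads, 10 µg/mL apiece, read by AlphaScreen after 30 min at room temperature.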
HCV inh – HCV inhibition. Huh7.5.1 HCVcc-Cre infection, luciferase reporter, 44 h. Potency, µM (titrated, usually from 41.8 µM), inactives show at the top dose activity change, negative = inhibition, hits mostly inhibitors. 3.4% of 340,000 active. AID 651820
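Cells (1,000/well) were plated 4 h before compound, then infected with HCVcc-Cre virus (~0.5 moi). After 44 h further culture, infection was read as luciferase luminescence following a 15 min substrate incubation at room temperature.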
* marks the source's active call; other numbers are inactive results; i = inactive; u = inconclusive; x = not tested or not shown; ! = not confirmed by another sample; [ ] = dose if it differs, or a comment. A selection: hits, their analogues and other compounds. The true share with any hit is near 11%. Calls follow the shape of the dose curve; as a rule, active = well fitted curve in the direction sought with a large enough effect; inconclusive = small, poorly fitted or top-dose-only effect, or another doubt; inactive = no such curve, though single readings can be large; an effect the other way counts as inactive or inconclusive. Unless noted, % is scaled to controls: 0 for no effect and ±100 for the full control effect; potency is read from the fitted curve at half-maximal effect.

SMILES	Pf growth 48h	Pf growth 96h	AMA1 RON2 block	HCV inh
Cc1ccc(NC(=S)NC(NC(=O)c2ccccc2)C(Cl)(Cl)Cl)c(C)c1 (stereo not given)	10µM*	u	14%	u
Cc1cc2ccccn2c1C(=O)c1ccc([N+](=O)[O-])o1	-28%	u	-20%	11µM*
C=CCn1nc(-c2ccccc2)cc1C(=O)OCC	x	x	-4%	-4%
CCN(CC)C(=O)C1=C(C)N(Cc2ccccc2)C(=O)C(CC(=O)NCC2CCCCC2)C1 (stereo not given)	x	x	12%	x
Cc1ccc(Cl)c(OC(=O)Cn2cnc3c2c(=O)n(C)c(=O)n3C)c1	u	11%	16%	9%
Cc1cc(-n2c(C)cc(C(=O)CN3C(=O)NC4(CCCCC4C)C3=O)c2C)no1 (stereo not given)	2.3µM*	-6%	-1%	u
COc1ccc(-c2nn(C)c(=O)c3ccccc23)cc1CNC(=O)NC1CCCCC1	-28%	-11%	x	x
COc1ccc(Nc2c3ccccc3nc3ccccc23)cc1	4.1µM*	43%	-13%	u
CCN(CC)c1ccc(N=Cc2c(O)n(CCc3ccc(OC)c(OC)c3)c(=O)[nH]c2=O)cc1	7.4µM*	10µM*	-12%[2.32 µM]	16%
COc1ccc(NC(=O)C2C3C=CC(O3)C2C(=O)NCc2cccnc2)cc1 (stereo not given)	25%	10µM*	16%	15%
CN(C)c1ccc(C(c2nnnn2C(C)(C)C)N2CCN(C(=O)c3ccco3)CC2)cc1 (stereo not given)	7%	-13%	-3%	26%
O=C(Nc1cccnc1)c1ccc2ccccc2c1O	65%	0.47µM*	5%	8%
CC[C@@]1(O)C(=O)OCc2c1cc1n(c2=O)Cc2cc3c([N+](=O)[O-])cccc3nc2-1	8.5µM*	u	x	x
COc1ccccc1/C=C/CN1CCCC(CO)(Cc2cccc(Cl)c2)C1 (stereo not given)	u	-2%	-17%	u
O=C(O)CNC(=O)CCCn1nnc2ccccc2c1=O	3%	67%	-7%	8%
Cc1ccc2c3c(cccc13)-c1ccccc1C2=O	31%	307%	-31%	5.6µM*
O=C1C(Cl)=C(NCCc2ccccc2)C(=O)N1CCc1ccccc1	x	u	71%	2%
COc1ccc2cc3cc(C(=O)NCCCN4CCOCC4)oc3nc2c1	u	1.2µM*	0%	-27%
Cc1onc(-c2c(Cl)cccc2Cl)c1-c1nnc(-c2ccc(Cl)cc2)o1	u	-48%	-26%	18µM*
CC1CCCCN1C(=O)C(Cc1ccccc1)N1C(=O)C2CCCCC2C1=O (stereo not given)	-4%	13µM*	-14%	3%
CC(C)N1CCc2c(sc(NC(=O)c3ccco3)c2C(N)=O)C1	0.47µM*	u	31%	-12%
COc1ccc(-c2nnc(SCC(=O)N3CCCC3=O)n2N)cc1OC	x	x	9%	6%
CCOC(=O)/C(C#N)=C\c1cc(C)n(-c2ccccc2)c1C	111%	313%	4%	u
O=C(c1ccc2oc(CCc3ccccc3)nc2c1)N1CC[C@H](O)C1	147%	7.4µM*	2%	23%
COC(=O)c1cccc(NC(=O)c2cc3sccc3n2C)c1	150%	3%	-14%	14µM*
SMILES	Pf growth 48h	Pf growth 96h	AMA1 RON2 block	HCV inh
Cc1ccc(/C=N/n2c(C)nc3ccccc3c2=O)s1	i	210%	x	x
COc1cc(C(=O)Nc2ccc(Cl)c(C(F)(F)F)c2)cc(OC)c1OC	13µM*	-9%	-7%	14µM*
CCN1CCc2c(sc(NC(=O)c3cc4ccccc4cc3OC)c2C(N)=O)C1	9.3µM*	u	16%	8.9µM*
Cc1cc(C)c(C)c(S(=O)(=O)N2CCN(CC(=O)c3c(N)n(Cc4ccccc4)c(=O)n(C)c3=O)CC2)c1C	5.9µM*	u	0%	u
COC(=O)c1cn(-c2ccccc2)nc1-c1ccncc1	-5%	-1%	-5%	0%
CCOC(=O)[C@@H]1[C@H]2COc3ccccc3[C@@H]2N2C(=O)N(c3ccc(C(F)(F)F)cc3)C(=O)[C@@]12C	x	x	-8%	-6%
O=C(O)C[C@H]1c2cc(C(F)(F)F)ccc2S(=O)(=O)N1C1CCCCC1	x	x	5%	14%
CN(C)c1ccc(C(=O)c2ccc(O)cc2O)cc1	250%	352%	u	-21%
CCSC1=N/C(=C\c2ccc(C(=O)O)cc2)C(=O)S1	x	13µM*	1%	19%
CCC(C)NC(=O)CSc1nc2ccsc2c(=O)n1-c1ccc(OC)cc1 (stereo not given)	-20%	12µM*	0%	6%
Clc1cccc(Cl)c1Cn1cnc(=NCc2ccco2)c2[nH]cnc21	15µM*	x	-23%	-12%
C=CCc1cc(Cl)ccc1OCCCNCCO	9.3µM*	66%	18%	u
COC(=O)c1ccc(C(=O)OC)c(NC(=O)CS(=O)(=O)Cc2ccccc2)c1	6%	5.2µM*	0%	6%
C=CCNC1=C(Cl)C(=O)c2ccccc2C1=O	2.9µM*	16%	18µM*	u
CC(=O)Nc1ccc(NC(=O)c2cccc(S(=O)(=O)N3CCCCCC3)c2)cc1	x	x	-5%	u
O=C(COC(=O)CNC(=O)c1ccccc1Cl)NC1CC1	x	x	-11%	10%
Cc1ccc(CNC(=O)CN(C(=O)C2(C)CC(=O)N=C3C=CC=CN32)c2cccc(C)c2C)cc1 (stereo not given)	0%	-4%	10%	12%
O=c1c2ccccc2sc2nc(C3CCCCC3)n(Cc3ccco3)c(=O)c12	1.7µM*	6.6µM*	-13%	-5%
O=C(C1CCCCC1)N1C[C@@H](n2cc(-c3ccc(F)cc3)nn2)[C@H](O)C[C@@H]1c1ccccc1	x	x	-3%	x
CN(Cc1nccn1C)C(=O)c1cc(COc2ccc3ncccc3c2)on1	-10%	11%	-10%	u
Cc1ccc(Cn2c(N3CCCCCC3)nc3c2c(=O)[nH]c(=O)n3C)cc1	4.1µM*	x	0%	-21%
O=C(Oc1cc(-c2ccccc2)no1)c1ccc(Cl)cc1	x	7%	2%	26%
CN1C(=O)N(CC(=O)Nc2ccc3c(c2)OCO3)C(=O)C12CCCCC2	x	x	-4%	x
O=C(NCc1ccco1)c1sc2cc(F)ccc2c1Cl	111%	15µM*	-4%	-30%
O=C1CSC(c2ccc(F)cc2)N1c1nc2ccccc2s1 (stereo not given)	-5%	10µM*	-24%	12%
CCOc1ccc2nc(SCC(=O)NCc3ccc(S(N)(=O)=O)cc3)[nH]c2c1	2%	-26%	0%	20%

Screening data (PubChem)
